Assay [1] deals with Human papillomavirus type 1a protein E7 (residues 44-93). Nature of the assay: small molecules binding HPV E7 44-93 – biochemical, small-molecule microarray, residues 44-93, 635 nm fluorescence, primary screen (AID 1108).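 Further: E7 fragment applied at 1 µg/mL in TBST for 1 h at 4 C; score combines spot fluorescence with its signal to noise ratio.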 Particulars: fluorescence 635 nm, higher = more signal.
The nature of assay [2]: hepatitis C replication reporter changes, two-sided – Huh7 cells, luciferase reporter, HCV replication inhibitor project, primary screen (AID 1109).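 Further: huh7 hepatoma cells harbouring a luciferase neomycin HCV replicon reporter; luciferase luminescence as measure of HCV replicon replication; test concentration not given here.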 Particulars: Huh7 HCV replicon luciferase reporter, 48 h; higher = more signal.
Assay [3] addresses Left-right determination factor 2 (Homo sapiens) (UniProt O00292). Nature of the assay: small molecules binding LEFTY2 protein – biochemical, small-molecule microarray, 635 nm fluorescence scan, primary screen (AID 1110). Particulars: higher = more signal.
Assay [4] concerns the target Calmodulin-1 (Homo sapiens) (UniProt P0DP23). Kind of assay: small molecules binding calmodulin-1 with EGTA – biochemical, small-molecule microarray, Cy5-labelled CALM1, profiling panel (AID 1111).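 Further: labelled calmodulin applied in Tris saline Tween buffer holding calcium plus EGTA and DTT.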 Particulars: Cy5-CALM1 binding fluorescence, higher = more signal.
For assay [5] the target is unchanged. Kind of assay: small molecules binding Ca-loaded calmodulin-1 – biochemical, small-molecule microarray, Cy5-labelled CALM1, plus calcium, artefact control for SMM control-protein annotation, profiling panel (AID 1112).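 Further: score merges spot fluorescence with signal to noise from triplicate slides.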 The following applies: Cy5-CALM1 binding fluorescence, higher = more signal.
A short description of assay [6]: probe aWnt5a binding to arrayed compounds – biochemical, biotinylated probe, 635/667 nm fluorescence, primary screen (AID 1113).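 Further: score merges 667 nm fluorescence intensity with signal-to-noise per printed feature.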 Particulars: small-molecule microarray, higher = more signal.
Assay [7] is described as follows: probe aShh binding to arrayed compounds – biochemical, biotinylated probe, 635/667 nm fluorescence, primary screen (AID 1114).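 Further: probe is biotin-labelled aShh protein from a stem cell growth factor screen; measures binding of labelled protein to compounds printed on the slide; score merges feature fluorescence at 667 nm with signal-to-noise.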 The following applies: small-molecule microarray, higher = more signal.
Assay [8] can be described thus: probe aNog binding to arrayed compounds – biochemical, biotinylated probe, 635/667 nm fluorescence, primary screen (AID 1115).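 Further: probe is biotinylated aNog protein used at 0.15 µg/mL for 1 h at 4 C; z-score combines 667 nm fluorescence of each spot with its signal to noise.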 Particulars: small-molecule microarray, higher = more signal.
Assay [9] addresses Torsin-1A-interacting protein 1 (Homo sapiens) (UniProt Q5JTV8). Nature of the assay: compound microarray binding of lysate hLAP1 – cell lysate, small-molecule microarray, COS7 lysate, 635/667 nm fluorescence, primary screen (AID 1116). The following applies: 635 nm fluorescence, higher = more signal.
Assay [10] concerns the target Alpha-bungarotoxin (Bungarus multicinctus) (UniProt P60615). Nature of the assay: compounds binding labelled alpha-BTX control protein – biochemical, small-molecule microarray, Alexa647 label, 635/667 nm fluorescence, artefact control for SMM control protein annotation, profiling panel (AID 1117). Particulars: alpha-BTX-A647 binding fluorescence, higher = more signal.

Chain of Torsin-1A-interacting protein 1 (Homo sapiens) (Q5JTV8 whole entry, looked up): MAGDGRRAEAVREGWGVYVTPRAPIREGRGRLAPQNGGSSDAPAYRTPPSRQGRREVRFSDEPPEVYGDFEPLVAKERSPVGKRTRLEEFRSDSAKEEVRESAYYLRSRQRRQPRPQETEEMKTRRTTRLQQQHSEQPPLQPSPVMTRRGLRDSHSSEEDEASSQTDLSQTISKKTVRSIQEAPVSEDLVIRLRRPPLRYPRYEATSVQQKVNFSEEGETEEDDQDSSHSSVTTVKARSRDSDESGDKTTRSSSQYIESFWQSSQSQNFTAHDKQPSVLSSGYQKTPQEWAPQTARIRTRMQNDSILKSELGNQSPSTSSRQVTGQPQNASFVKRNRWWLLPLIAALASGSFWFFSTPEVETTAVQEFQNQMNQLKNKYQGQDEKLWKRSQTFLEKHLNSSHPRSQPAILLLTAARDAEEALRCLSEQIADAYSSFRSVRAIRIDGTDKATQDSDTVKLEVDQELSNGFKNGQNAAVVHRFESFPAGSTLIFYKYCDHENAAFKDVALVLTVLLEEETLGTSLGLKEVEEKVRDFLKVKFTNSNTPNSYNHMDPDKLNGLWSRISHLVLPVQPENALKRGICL
Chain of Alpha-bungarotoxin (Bungarus multicinctus) (P60615 whole entry, looked up): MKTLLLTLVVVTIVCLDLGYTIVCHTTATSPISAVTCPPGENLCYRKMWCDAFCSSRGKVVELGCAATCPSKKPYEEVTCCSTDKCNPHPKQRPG
Chain of Left-right determination factor 2 (Homo sapiens) (O00292 whole entry, looked up): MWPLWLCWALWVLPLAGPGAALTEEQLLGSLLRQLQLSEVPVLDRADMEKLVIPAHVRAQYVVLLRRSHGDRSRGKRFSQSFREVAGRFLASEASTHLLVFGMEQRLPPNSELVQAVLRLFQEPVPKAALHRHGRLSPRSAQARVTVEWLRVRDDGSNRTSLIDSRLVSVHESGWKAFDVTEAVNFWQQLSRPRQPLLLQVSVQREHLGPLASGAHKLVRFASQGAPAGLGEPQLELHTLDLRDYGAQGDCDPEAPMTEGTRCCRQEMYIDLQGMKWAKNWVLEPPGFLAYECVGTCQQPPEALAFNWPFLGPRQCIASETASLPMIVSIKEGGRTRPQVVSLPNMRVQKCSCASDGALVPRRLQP

With `COCCOC(=O)N1C(=O)[C@@]2(c3cc(C#Cc4ccc(OC)cc4)ccc31)[C@H](C(=O)N1CCCCCCC1)[C@H]1C(=O)O[C@H](c3ccccc3)[C@H](c3ccccc3)N1[C@@H]2c1ccccc1OCCO`, the composite z-score in [1] was found to be 1.35; in assay [3], 0.647; in assay [4] it was 2.42; in assay [5] it was 1.49; in assay [6], 1.16; in [7] it was 0.451. Further, the composite z-score in assay [8] turned out to be 1.53; in assay [9], 4.47; in assay [10], 2.27. This compound also showed a z-score in assay [2] of -0.0111.
Regarding `COc1ccc(CCNC(=O)[C@@H]2c3ccccc3C(=O)N(CC34CC5CC(CC(C5)C3)C4)[C@H]2c2ccc(CO)cc2)cc1`, the composite z-score in [1] is 1.29; in assay [3], 0.453; in assay [4], 1.67; in [5] it was 0.576; in assay [6] it was -0.0286; in assay [7], 0.0381. Also, the composite z-score was -0.338 in assay [8], 0.321 in assay [9] and 0.664 in assay [10]. The compound further gave a z-score in [2] of -2.34.
For `C=CC(CO)NC(=O)OCC1c2ccccc2-c2ccccc21` (stereo not given), the composite z-score was 0.0077 in assay [1]; 0.407 in assay [3]; -0.0914 in assay [4]; -0.885 in assay [5]; 0.048 in [6]; -0.426 in assay [7]. For the same compound, the composite z-score in assay [8] is -0.208; in [9] it was -0.141; in assay [10], 0.252. For the same compound, the z-score in assay [2] is -0.479.
`CCCCC(=C=CC[C@@H](O)c1cccc(OCCO)c1)C[C@@H](O)COCc1ccccc1`: the composite z-score in [1] is -0.622; in assay [3] it was -0.0756; in assay [4], -0.613; in [5], -0.285; in [6], -0.096; in [7], -0.0709. The composite z-score in assay [8] was -0.219; in assay [9] it was 0.546; in [10], 1.35. The compound further came in with a z-score in assay [2] of -1.78.
With `O=C1OCCC=C[C@H]2OC34C=CCN(CCN5CCOCC5)C(=O)[C@H]3N(CCCO)C(=O)[C@@H]4C12` (stereo not given in full), the composite z-score in [1] is -0.211; in assay [3] it was -0.861; in [4], -0.572; in assay [5], -1.17; in assay [6], -0.228; in [7], -0.144. Also, the results for the composite z-score in assay [8], in assay [9] and in [10] were -0.318, -0.79 and -0.386, respectively. Besides, in [2], the z-score was -1.03.
With `COC(=O)[C@@]1(Cc2ccccc2)[C@H]2c3cc(C(=O)N4CCCC4)n(Cc4ccc(C(F)(F)F)nc4)c3C[C@H]2CN1C(=O)c1ccccc1`, the composite z-score in [1] is 1.46; in [3], -0.208; in [4], 1.96; in assay [5], 0.836; in assay [6], 0.288; in assay [7], 1.36. The composite z-score was 1.48 in assay [8], 0.658 in assay [9] and 1.56 in assay [10]. Moreover, the z-score in assay [2] was -2.59.
Regarding `COC(=O)[C@@]1(Cc2ccc(OC)cc2)[C@H]2c3cc(C(=O)N4CCCC4)n(CCc4ccc(OC)c(Br)c4)c3C[C@H]2CN1C(=O)c1ccccc1`, the composite z-score in [1] is -0.027; in assay [3] it was -0.38; in assay [4] it was 2.19; in [5] it was 0.967; in [6] it was -0.0519; in assay [7], 0.865. Moreover, the composite z-score in assay [8] was 2.37; in [9] it was 2.06; in assay [10], -0.123. This compound came in with a z-score in assay [2] of 0.0171.
Turning to `COc1cccc(OC)c1C(=O)O[C@H]1[C@@H]2OC(=O)[C@H](Cc3cccc(Br)c3)C/C=C/C[C@@H](Cc3cccc(Br)c3)C(=O)O[C@H]2[C@@H](OC)O[C@@H]1CO`, the composite z-score in assay [1] is 0.479; in [3], 0.309; in [4], -0.108; in assay [5] it was -0.0545; in assay [6], -0.0869; in [7] it was 0.111. Also, the composite z-score was determined as 0.113 in assay [8], 0.482 in [9] and 0.528 in [10]. Moreover, in [2], the z-score was -2.37.
With `COCCCNC(=O)[C@@]1(Sc2ccc(C)cc2)CC(=O)N(C2CCCCC2)[C@@H]1c1ccc(CO)cc1I`, the composite z-score in assay [1] is 1.01; in assay [3] it was 0.816; in [4], 0.99; in assay [5], 0.565; in assay [6], -0.0853; in assay [7], -0.0362. Moreover, the composite z-score in [8] is -0.631; in [9] it was 1.34; in [10] it was 1.99. In assay [2], this compound registered a z-score of -2.63.
With `O=C1NC(=O)C2C1C=CC(C(O)c1cccc(O)c1)N2Nc1ccc(Cl)cc1Cl` (stereo not given), the composite z-score in assay [1] was -0.429; in assay [3], -0.715; in [4], 0.741; in [5], 0.675; in [6], -0.104; in [7], -0.212. Also, the composite z-score is -0.237 in assay [8], -0.369 in assay [9] and 0.369 in [10]. Further, the z-score in assay [2] was -0.591.
As for `CCCC=C(CCC)[C@@H](NC(=O)c1ccco1)c1ccc(C(=O)OC)cc1`, the composite z-score in assay [1] was determined as 1.43; in [3], 0.177; in assay [4], 1.37; in assay [5], 1.27; in assay [6], 0.117; in assay [7] it was 0.202. Also, the figures for the composite z-score in assay [8], in assay [9] and in assay [10] were 1.69, 1.02 and 1.38, respectively. In [2], this compound came in with a z-score of -2.72.
With `[N-]=[N+]=NCc1ccccc1[C@H]1OC(c2ccc(OCCCO)cc2)=N[C@@]1(Cc1ccccc1)C(=O)N1CCOCC1`, the composite z-score was 1.06 in assay [1]; 0.335 in assay [3]; 1.48 in assay [4]; 0.779 in assay [5]; 0.186 in assay [6]; -0.226 in assay [7]. Moreover, the composite z-score in [8] was -0.461; in [9], 1.43; in assay [10], 1.28. Moreover, the z-score in [2] is -2.31.
In the case of `CC(C)CNC(=O)[C@@H]1c2ccccc2C(=O)N(Cc2ccccc2)[C@H]1c1ccc(CO)cc1`, the composite z-score is 0.93 in [1]; -1.35 in assay [3]; -0.148 in assay [4]; -0.202 in assay [5]; -0.253 in assay [6]; -0.1 in assay [7]. Moreover, the composite z-score was 0.127 in [8], 0.936 in [9] and -0.865 in assay [10]. This compound also returned a z-score in assay [2] of 0.372.
For `COC(=O)C1(CC(C)C)C=C2C(=C(C(C)C)C(=O)C2C)CN1` (stereo not given), the composite z-score in assay [1] was -0.57; in assay [3] it was -0.975; in assay [4], 0.228; in [5], 1.07; in assay [6] it was -0.0403; in [7] it was 0.171. Also, the composite z-score in assay [8] was 0.595; in assay [9], 0.187; in assay [10], -0.77. Besides, in assay [2], the z-score was -0.193.
In the case of `C=CCOC(=O)[C@@H]1[C@H]2C(=O)O[C@H](c3ccccc3)[C@H](c3ccccc3)N2[C@H](c2ccc(OCCOC(=O)[C@H]3C[C@H]4C(=O)NCC(=O)N4[C@H]3c3ccc(O)cc3)cc2)[C@@]12C(=O)Nc1ccc(I)cc12`, the composite z-score is 0.222 in assay [1]; 0.606 in [3]; 0.342 in [4]; -0.103 in [5]; -0.0758 in [6]; -0.294 in [7]. For the same compound, the composite z-score was 0.036 in [8], 1.27 in [9] and 1.74 in assay [10]. Also, the z-score in assay [2] is -2.09.
`CC(C)C[C@@H]1NC(=O)[C@@]23C(=O)N[C@@H](Cc4ccccc4)C2[C@H](C)[C@@]2(C)O[C@H]2C3/C=C/C/C=C\CNC(=O)[C@@H](CC(C)C)NC1=O` (stereo not given in full): the composite z-score in [1] was 0.741; in assay [3] it was 0.567; in assay [4] it was -0.475; in assay [5], -0.674; in assay [6], -0.101; in assay [7], -0.238. Besides, the composite z-score in assay [8] was -0.35; in assay [9], 0.403; in [10], 0.322. In assay [2], this compound showed a z-score of 0.052.
On to `O=C1OCCC=C[C@H]2OC34C=CCN(c5ccc(Cl)cc5)C(=O)[C@H]3N(CCO)C(=O)[C@@H]4C12` (stereo not given in full), for which the composite z-score in assay [1] is -0.646; in assay [3], -1.34; in assay [4], -0.585; in assay [5] it was -0.1; in assay [6], -0.239; in [7] it was -0.262. The composite z-score is -0.274 in assay [8], -0.855 in [9] and -0.957 in [10]. In [2], this compound displayed a z-score of 0.318.
